Assay results reported in the antibiotic and cytotoxicity screens of Wong et al. (2023).
Screen size: about 39,000 compounds; about 3,300 (8.5%) were called active. Many of the other results were omitted from the sample, so actives are more common in it than they were.

The molecules below were run on HepG2 (assay: cytotoxicity call (relative viability < 0.9)). Conditions: 10 µM.

Row | Compound | cytotoxicity call
1 | CCCCCCc1ccc(O)cc1O [listing 2 of 2 here] | active
2 | C[C@@H]1CN([C@H](C)CO)C(=O)c2cccc(NS(=O)(=O)c3ccc(F)cc3)c2O[C@H]1CN(C)C(=O)Nc1cccc2ccccc12 | inactive
3 | COc1ccc(S(=O)(=O)Nc2cccc3c2O[C@@H](CN(C)Cc2ccc(Cl)c(Cl)c2)[C@H](C)CN([C@@H](C)CO)C3=O)cc1 | inactive
4 | C[C@H]1CCCCO[C@@H](CN(C)C(=O)Nc2cccc3ccccc23)[C@@H](C)CN([C@@H](C)CO)C(=O)c2cc(NC(=O)c3ccncc3)ccc2O1 | inactive
5 | CC(C)(C)CC(C)(C)c1cc(Cc2cc(C(C)(C)CC(C)(C)C)cc(-n3nc4ccccc4n3)c2O)c(O)c(-n2nc3ccccc3n2)c1 [listing 1 of 2 here] | inactive
6 | C[C@H](CO)N1C[C@H](C)[C@@H](CN(C)Cc2ccc(Cl)c(Cl)c2)Oc2ccc(NC(=O)NC3CCCCC3)cc2CC1=O | inactive
7 | C[C@@H]1CN([C@H](C)CO)C(=O)c2cc(NS(=O)(=O)c3ccc(Cl)cc3)ccc2O[C@@H](C)CCCCO[C@@H]1CN(C)Cc1ccc2c(c1)OCO2 | inactive
8 | C[C@@H]1CCCCO[C@H](CN(C)C(=O)Nc2ccc(F)cc2)[C@@H](C)CN([C@H](C)CO)C(=O)c2cc(NC(=O)NC3CCCCC3)ccc2O1 | inactive
9 | C[C@@H]1CN([C@H](C)CO)C(=O)Cc2cc(NS(=O)(=O)c3ccc(F)cc3)ccc2O[C@H]1CN(C)Cc1ccc(Cl)c(Cl)c1 | active
10 | O=C(C[C@@H]1CC=CCC[C@@H](Cc2ccc(F)cc2)C(=O)OC[C@H](Cc2c[nH]c3ccccc23)NC1=O)N[C@H](CO)Cc1ccccc1 | active
11 | C[C@@H]1CCCCO[C@@H](CN(C)Cc2ccc(C(F)(F)F)cc2)[C@@H](C)CN([C@@H](C)CO)C(=O)c2cc(NS(=O)(=O)c3cccs3)ccc2O1 | active
12 | COc1ccc(S(=O)(=O)Nc2ccc3c(c2)C(=O)N([C@H](C)CO)C[C@@H](C)[C@H](CN(C)Cc2ccc(Oc4ccccc4)cc2)O3)cc1 | active
13 | Cl.N=C(NN=Cc1ccc(Cl)cc1)NN=Cc1ccc(Cl)cc1 | inactive
14 | Cc1cc2cc3c(C)cc(=O)oc3c(C)c2o1 | inactive
15 | O=C(C[C@H]1C[C@H]2c3cc(NC(=O)C4CCOCC4)ccc3O[C@H]2[C@@H](CO)O1)NCCN1CCCCC1 | inactive
16 | C[C@@H]1CN([C@H](C)CO)C(=O)c2cc(NC(=O)NC3CCCCC3)ccc2O[C@@H]1CN(C)Cc1ccc(C(=O)Nc2ccccc2N)cc1 | inactive
17 | O=C(c1cccnc1)N1CCOCC1 | active
18 | NNC(=O)c1ccc2c(=O)[nH][nH]c(=O)c2c1 | inactive
19 | C[C@@H]1CN([C@H](C)CO)C(=O)c2cc(NC(=O)Cc3cn(C)c4ccccc34)ccc2O[C@H]1CN(C)Cc1ccc(Cl)c(Cl)c1 | inactive
20 | C[C@@H]1CN([C@@H](C)CO)C(=O)Cc2cc(NC(=O)Nc3cccc4ccccc34)ccc2O[C@@H]1CN(C)C(=O)Nc1cccc2ccccc12 | inactive
21 | Cc1cc(O)cc(C)c1Cl [listing 1 of 2 here] | inactive
22 | N[C@@H](Cc1cc(I)c(Oc2ccc(O)c(I)c2)c(I)c1)C(=O)O | inactive
23 | C[C@H]1CN([C@@H](C)CO)C(=O)c2cc(NC(=O)Cc3cn(C)c4ccccc34)ccc2O[C@H]1CN(C)Cc1ccc(Oc2ccccc2)cc1 | inactive
24 | COc1ccc(S(=O)(=O)Nc2ccc3c(c2)[C@@H]2C[C@@H](CC(=O)NCC4CC4)O[C@H](CO)[C@@H]2O3)cc1 | inactive
25 | CC(C)NC(=O)N(C)C[C@H]1Oc2ccc(NC(=O)Cn3cnnn3)cc2CC(=O)N([C@H](C)CO)C[C@H]1C | inactive
26 | COc1ccc(NC(=O)Nc2ccc3c(c2)[C@H]2C[C@H](CC(=O)NCc4ccccn4)O[C@@H](CO)[C@H]2O3)cc1 | inactive

Row | Compound | cytotoxicity call
27 | C[C@H]1CN([C@@H](C)CO)C(=O)c2cc(NC(=O)Nc3ccccc3)ccc2O[C@H]1CN(C)Cc1ccc(Oc2ccccc2)cc1 | inactive
28 | COc1ccc(S(=O)(=O)N(C)C[C@H]2Oc3ccc(NC(=O)Cc4ccccc4)cc3CC(=O)N([C@H](C)CO)C[C@@H]2C)cc1 | inactive
29 | C[C@@H]1CCCCO[C@H](CN(C)S(=O)(=O)c2ccc(Cl)cc2)[C@H](C)CN([C@@H](C)CO)C(=O)c2cc(NC(=O)Nc3ccc(F)cc3)ccc2O1 | inactive
30 | O=C(C[C@@H]1C[C@H]2c3cc(NC(=O)C4CCOCC4)ccc3O[C@H]2[C@@H](CO)O1)NCCN1CCCCC1 | inactive
31 | Cc1cc(C)nc(NS(=O)(=O)c2ccc(NC(=O)c3cccn(OCc4ccc(F)cc4)c3=O)cc2)n1 | inactive
32 | C[C@@H]1CN([C@H](C)CO)C(=O)c2cc(NC(=O)c3ccncc3)ccc2O[C@@H]1CN(C)Cc1ccc2c(c1)OCO2 | inactive
33 | C[C@@H]1CCCCO[C@H](CN(C)Cc2ccncc2)[C@@H](C)CN([C@@H](C)CO)C(=O)c2cc(NC(=O)Nc3ccc(F)cc3)ccc2O1 | inactive
34 | Cc1cc(O)cc(C)c1Cl [listing 2 of 2 here] | active
35 | C[C@H]1CN([C@@H](C)CO)C(=O)c2cccc(NS(=O)(=O)c3ccc(F)cc3)c2O[C@H]1CN(C)S(=O)(=O)c1ccccc1 | inactive
36 | C[C@@H]1CN([C@H](C)CO)C(=O)c2c(c3ccccc3n2C)-c2ccccc2CO[C@H]1CN(C)C(=O)[C@H](C)c1ccccc1 | inactive
37 | NCc1ccc(S(=O)(=O)O)cc1 | inactive
38 | S=c1[nH]nc(C2CCCCC2)[nH]1 | inactive
39 | COc1ccc(CN(C)C[C@H]2OCCCC[C@@H](C)Oc3ccc(NC(=O)Nc4c(C)noc4C)cc3C(=O)N([C@H](C)CO)C[C@@H]2C)cc1 | inactive
40 | COc1cccc(S(=O)(=O)Nc2ccc3c(c2)C(=O)N(C)C[C@@H](OC)[C@@H](C)CN(C(=O)Cc2cccnc2)[C@@H](C)CO3)c1 | inactive
41 | Nc1nc(S)c2nc[nH]c2n1 | active
42 | C[C@H](CO)N1C[C@H](C)[C@@H](CN(C)C(=O)Nc2ccccc2C(F)(F)F)OCc2cnnn2CCCC1=O | inactive
43 | CCCCCCc1ccc(O)cc1O [listing 1 of 2 here] | inactive
44 | COc1ccc(NC(=O)Nc2ccc3c(c2)C(=O)N([C@H](C)CO)C[C@H](C)[C@@H](CN(C)S(=O)(=O)c2cccs2)OCCCC[C@H](C)O3)cc1 | inactive
45 | COc1ccc(S(=O)(=O)Nc2ccc3c(c2)CC(=O)N([C@@H](C)CO)C[C@@H](C)[C@@H](CN(C)S(C)(=O)=O)O3)cc1 | inactive
46 | C[C@H]1CN([C@@H](C)CO)C(=O)c2cc(NC(=O)CCCCCC(=O)Nc3ccccc3N)ccc2O[C@@H]1CN(C)C(=O)Nc1ccc(F)cc1 | inactive
47 | C[C@@H]1CN([C@@H](C)CO)C(=O)Cc2cc(NS(=O)(=O)c3ccc(F)cc3)ccc2O[C@@H]1CN(C)Cc1ccncc1 | inactive
48 | C[N+]1(C)C[C@H](O)[C@H](C(=O)O)C1 | active
49 | C[C@@H]1CN([C@H](C)CO)S(=O)(=O)c2ccc(C#C[C@@H](C)O)cc2O[C@H]1CN(C)C(=O)C1CCCCC1 | inactive
50 | C[C@@H]1CN([C@@H](C)CO)C(=O)Cc2cc(NC(=O)Cn3cnnn3)ccc2O[C@@H]1CN(C)S(=O)(=O)c1ccc(F)cc1 | inactive
51 | CN1CCN(C(=O)Cn2cc(-c3ccc(C(=O)NO)cc3)nn2)CC1 | inactive
52 | COc1cccc([C@@H](NC(=O)C2CCN(Cc3ccc(Oc4ccccc4)cc3)CC2)c2ccccn2)c1 | inactive

Row | Compound | cytotoxicity call
53 | C[C@H]1CN([C@@H](C)CO)C(=O)c2cc(NS(=O)(=O)c3ccc(Cl)cc3)ccc2O[C@@H]1CN(C)S(C)(=O)=O | inactive
54 | Nc1nc(N)c2c(n1)CCCC2 | inactive
55 | CC(C)C#Cc1ccc2c(c1)O[C@@H](CN(C)S(=O)(=O)c1cn(C)cn1)[C@H](C)CN([C@H](C)CO)S2(=O)=O | inactive
56 | C[C@@H]1CN([C@@H](C)CO)C(=O)Cc2cc(NC(=O)Nc3cccc4ccccc34)ccc2O[C@@H]1CN(C)Cc1ccc2c(c1)OCO2 | active
57 | COc1ccc(CN(C)C[C@H]2OCCCC[C@@H](C)Oc3ccc(NS(=O)(=O)c4ccc(F)cc4)cc3C(=O)N([C@H](C)CO)C[C@@H]2C)cc1 | inactive
58 | C[C@H](CO)N1C[C@H](C)[C@@H](CN(C)Cc2ccc(C(F)(F)F)cc2)Oc2ccc(NC(=O)Nc3ccc(C(F)(F)F)cc3)cc2CC1=O | active
59 | COc1ccc(S(=O)(=O)Nc2ccc3c(c2)C(=O)N([C@@H](C)CO)C[C@@H](C)[C@H](CN(C)C(=O)C2CCCCC2)OCCCC[C@H](C)O3)cc1 | inactive
60 | CC(C)(C)CC(C)(C)c1cc(Cc2cc(C(C)(C)CC(C)(C)C)cc(-n3nc4ccccc4n3)c2O)c(O)c(-n2nc3ccccc3n2)c1 [listing 2 of 2 here] | inactive
61 | C[C@H]1CN([C@@H](C)CO)C(=O)c2cc(NC(=O)Nc3ccc(F)cc3)ccc2O[C@@H]1CN(C)Cc1ccc(Oc2ccccc2)cc1 | active
62 | CC1(C)S[C@@H]2[C@H](NC(=O)[C@H](N)c3ccc(O)cc3)C(=O)N2[C@H]1C(=O)O | inactive
63 | C[C@H]1CN([C@@H](C)CO)C(=O)c2cc(NS(=O)(=O)c3cn(C)cn3)ccc2O[C@H]1CN(C)S(=O)(=O)c1cn(C)cn1 | inactive
64 | C[C@@H]1CN([C@@H](C)CO)C(=O)c2cc(C#CCc3ccccc3)cnc2O[C@@H]1CN(C)CC1CCOCC1 | inactive
65 | Cc1noc(C)c1NC(=O)N(C)C[C@H]1Oc2ccc(NS(=O)(=O)c3ccccc3)cc2C(=O)N([C@H](C)CO)C[C@H]1C | inactive
66 | COc1ccc(C(=O)Nc2ccc3c(c2)C(=O)N(C)[C@@H]2CC[C@@H](CC(=O)NCC4CC4)O[C@@H]2CO3)cc1 | inactive
67 | Cn1cc(S(=O)(=O)N2CCN(Cc3ccccc3)CC2)c(=O)n(C)c1=O | inactive
68 | Cn1cnc(S(=O)(=O)N2C[C@@H](O)COC[C@H]3O[C@H](CC(=O)NCc4cc(F)cc(F)c4)CC[C@@H]32)c1 | inactive
69 | CCN(CC)CCc1nc(-c2ccccc2)no1.O=C(O)CC(O)(CC(=O)O)C(=O)O | active
70 | C[C@H](CO)N1C[C@H](C)[C@H](CN(C)C)Oc2cc(C#CCN(C)C)ccc2S1(=O)=O | inactive
71 | C[C@H](CO)N1C[C@H](C)[C@H](CN(C)C(=O)Cc2ccccn2)Oc2ncc(-c3cccc(C(=O)N(C)C)c3)cc2C1=O | inactive
72 | O=C(CN1CCOCC1)NCC[C@@H]1CC[C@@H](NC(=O)c2ccccc2F)[C@@H](CO)O1 | inactive
73 | CS(=O)(=O)N1CCc2c(-c3cnc(N)nc3)nc(N3CCOCC3)nc21 | active
74 | C[C@@H]1CCCCO[C@H](CN(C)Cc2ccc(C(=O)O)cc2)[C@H](C)CN([C@H](C)CO)C(=O)c2cc(NS(=O)(=O)c3cccs3)ccc2O1 | inactive
75 | C[C@H]1CN([C@@H](C)CO)C(=O)c2cc(NC(=O)CCC(F)(F)F)ccc2O[C@@H]1CN(C)Cc1ccc(C(F)(F)F)cc1 | inactive
76 | COc1ccc(-c2cnc3c(c2)C(=O)N([C@H](C)CO)C[C@@H](C)[C@H](CN(C)C(=O)Cc2ccccn2)O3)cc1 | inactive
77 | C[C@H](CO)N1C[C@H](C)[C@H](CN(C)Cc2ccc(C(F)(F)F)cc2)Oc2ccc(NC(=O)C3CCCCC3)cc2CC1=O | inactive
